Screening data (PubChem)
GALK inhibitor: galactokinase (human) inhibition | P51570 | Purified GALK, Kinase-Glo residual ATP luminescence | Potency, µM (series often up to 57.5 µM), for inactives: at the highest dose activity change, negative = inhibition, actives largely listed as inhibitors | 270,000 tested, 0.007% active | AID 1868; also: potency is read from the fitted curve at half-maximal effect; % is scaled to controls: 0 for no effect and ±100 for the full control effect
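ATP-depletion format; final 35 uM ATP, 100 uM D-galactose, 5 nM enzyme; pH 8.0 HEPES/Mg2+ buffer; 60 min RT; luminescence read 10 min after detection reagent.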
D1 potentiator: enhances dopamine response at the human D1 receptor. potentiation, % at 10 µM. AID 504651. P21728. HEK293 TREx D1 cells, calcium flux, dopamine EC20 potentiation. 360,000 tested, 0.036% active; in the data active = potentiation above about 30%; also: 0% is about no effect
D1 agonist: activates the human D1 dopamine receptor; P21728; HEK293 T-REx D1 cells, calcium flux, agonist mode; activation, % at 2 µM; 360,000 tested, 1% active; AID 504660; in the data active = activation above about 30%; also: 0% is about no effect
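Inducible HEK293 T-REx D1 cells, force-coupled to calcium signalling, were plated at 4000 cells/well with tetracycline and held overnight at 30 C. After no-wash calcium dye loading, compound-evoked calcium rise over 180 s flagged agonists.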
USP2a block: USP2a (human) protease inhibition. USP2 core, Ub-CHOP2 coupled fluorogenic reporter, 485/531. 330,000 tested, 0.01% active. Potency, µM (doses to about 38.3 µM), without a hit: at the top dose activity change, negative = inhibition, usual class: inhibitors. O75604. AID 463254;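 also: potency is read from the fitted curve at half-maximal effect; plate controls were DMSO wells for no effect and full inhibition by NEM control for full effect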
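Deubiquitinase activity read as fluorescence (485/531 nm) after Ub-CHOP2 cleavage activates the enterokinase reporter on its substrate; USP2 core 10nM, Ub-CHOP2 and substrate 25nM each, 30min compound preincubation then 60min RT; data normalized to NEM, curves fitted.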
D1 antag: antagonists of human D1 dopamine receptor; P21728; HEK293 TREx D1 cells, calcium flux, dopamine EC80; active compounds read low; activity change, negative = inhibition, % at 10 µM; 360,000 tested, 3.2% active; AID 504652; in the data active = activity change below about -30%; also: % is scaled to controls: 0 for no effect and ±100 for the full control effect
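Tetracycline-induced HEK293 T-REx cells with force-coupled D1 receptor were loaded with a no-wash calcium dye. Compound was added after a 10 s baseline and read kinetically for 180 s; EC80 dopamine was then added and calcium flux followed another 180 s.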
Eya2 phos inh: Eya2 (human) phosphatase inhibition. O00167. recombinant Eya2, OMFP fluorescence dephosphorylation (OMFP is methylfluorescein phosphate). Potency, µM (series often up to 76.9 µM), for the others: at the highest dose activity, negative = inhibition, actives largely listed as inhibitors. 330,000 tested, 0.006% active. AID 488837; also: potency is read from the fitted curve at half-maximal effect; % is scaled to controls: 0 for no effect and ±100 for the full control effect
Target sequence (O00167 whole entry, looked up): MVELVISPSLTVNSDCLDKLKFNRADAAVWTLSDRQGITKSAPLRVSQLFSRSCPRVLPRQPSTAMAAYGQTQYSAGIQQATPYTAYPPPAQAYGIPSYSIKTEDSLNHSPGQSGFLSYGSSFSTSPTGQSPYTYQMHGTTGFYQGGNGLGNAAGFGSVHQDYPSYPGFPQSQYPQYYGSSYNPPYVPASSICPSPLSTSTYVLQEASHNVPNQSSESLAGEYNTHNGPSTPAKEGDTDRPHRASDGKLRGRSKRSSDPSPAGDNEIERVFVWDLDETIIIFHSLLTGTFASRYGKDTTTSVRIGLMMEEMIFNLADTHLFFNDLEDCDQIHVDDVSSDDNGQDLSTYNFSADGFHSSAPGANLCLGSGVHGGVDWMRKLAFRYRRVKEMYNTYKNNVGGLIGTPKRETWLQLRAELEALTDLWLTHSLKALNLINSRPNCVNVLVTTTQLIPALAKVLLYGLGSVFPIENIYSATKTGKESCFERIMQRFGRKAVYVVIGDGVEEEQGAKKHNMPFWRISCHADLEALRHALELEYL
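Eya2 protein (added as 0.2 uM solution) was preincubated with compound for 10 min at ambient temperature in 50 mM HEPES pH 7.5, 50 mM NaCl, 5 uM MgCl2, 0.05% BSA, 1 mM DTT. OMFP (added at 50 uM) then reacted 10 min; fluorescence read at 485/525 nm.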
Numbers without * were called inactive; . = no result shown. Sampled rows, rich in hits. Any-hit rate of the full collection: about 3.9%. Unless noted, calls follow the shape of the dose curve; as a rule, active = well fitted inhibition curve with a large enough effect; inconclusive = small, poorly fitted or top-dose-only effect, or effect the other way; inactive = flat fitted curve, though single readings scatter.

SMILES	GALK inhibitor	D1 potentiator	D1 agonist	USP2a block	D1 antag	Eya2 phos inh
COc1ccc(NC(=O)NCCCN2CCN(c3cc(C)ccc3C)CC2)cc1	0.5%	-8.6	-0.6	-1.1%	2.0	2.0%
COc1ccc(-c2nnc(-c3cc4ccccc4oc3=O)o2)cc1	-2.8%	-1.4	1.4	-2.4%	-5.1	3.3%
CCOc1ccc(-n2c(C)nc3cc(C(=O)NCCCN4CCOCC4)ccc32)cc1	1.2%	-3.3	1.0	0.5%	-51.9*	-11.9%
Cc1sc(NC(=O)c2sc3nc4c(C)cccc4cc3c2N)c(C#N)c1C	1.4%	0.1	55.1*	-5.6%	22.9	18.9%
COc1ccc(-c2nc(CNS(=O)(=O)c3ccc(C)cc3)cs2)cc1	.	-0.3	13.3	.	-2.9	.
N#CC1=C(N)NC(SCc2ccc(F)cc2)=C(C#N)C12CCCCC2	-4.2%	-3.6	10.0	-0.9%	-31.0*	16.1%
c1ccc(Cc2noc(CN3CCCN(C4Cc5ccccc5C4)CC3)n2)cc1	5.8%	-2.5	-1.0	3.9%	-0.2	5.2%
Cc1cccc(NC(=O)c2cccc(N3C(=O)C4CCC(C)CC4C3=O)c2)c1C (configuration not stated)	2.5%	0.4	4.2	0.3%	-49.3*	-9.3%
O=C(CN1CCCCC1)Nc1nc(-c2ccccc2)cs1	5.1%	-0.7	-0.5	1.7%	-8.2	-2.1%
CN1CCC(N(CCc2ccccc2)C(=O)CCC(=O)O)CC1	0.5%	5.5	3.1	0.2%	-31.5*	-5.4%
O=C(c1ccco1)[C@@H]1[C@@H]2C(=O)N(c3ccc(F)cc3)C(=O)[C@@H]2C2c3ccccc3C=CN21 (some centres not stated)	0.7%	3.0	5.7	5.0%	3.3	-17.3%
Cc1ccc(-n2c(=O)c3oc4ccccc4c3n(CC(=O)Nc3ccccc3)c2=O)cc1C	.	-4.1	3.9	.	3.7	.
CCc1ccccc1NC(=O)COC(=O)c1cccs1	-2.0%	-9.5	-0.5	-0.5%	-15.6	10.2%
O=C(Cn1cnc2ccccc21)OCC(=O)N1CCCc2ccccc21	-4.0%	-1.1	7.5	-1.1%	-60.6*	-4.9%
Cc1cccc(N2CCN(C(=O)C3CCN(C(=O)c4cc5sccc5n4C)CC3)CC2C)c1 (configuration not stated)	.	-2.4	20.7	.	-29.2	.
COc1cc(/C=C(\C#N)c2ccccn2)ccc1OCc1ccccc1Cl	1.7%	1.2	9.7	-2.6%	12.9	-0.6%
Cc1cc(-c2ccc(S(=O)(=O)Nc3cccc(C)c3C)s2)on1	.	-6.2	11.4	.	8.9	.
N#Cc1cc2cc3c(cc2nc1SCC(=O)OC1CCCCC1)OCO3	3.0%	5.7	9.1	-1.7%	-31.6*	17.9%
COc1ccccc1NC(=O)Cn1c(=O)n(-c2ccc(C)cc2)c(=O)c2ccc(C(=O)NCc3ccco3)cc21	.	0.5	4.8	.	4.1	.
CCn1nc(C)c(CN2CCC(C(=O)Nc3cccc(-c4cccc(F)c4)c3)CC2)c1C	-5.7%	-4.0	37.2*	2.2%	-20.2	-4.8%
O=C(NCCN1CCCC1=O)C1CCC(=O)N(CCc2ccc(Cl)cc2)C1 (configuration not stated)	1.1%	2.5	-0.2	-1.9%	-9.7	-14.1%
Cc1csc(CN(C)C(=O)C2CCC(=O)N(CCCc3ccccc3)C2)n1 (configuration not stated)	2.3%	-0.1	6.3	-0.2%	-42.8*	-5.6%
Cc1ccc(S(=O)(=O)NC(=O)c2cc(C)n(CCCN3CCOCC3)c2C)cc1	0.1%	0.6	0.8	-5.4%	1.4	-26.2%
CCc1ccc(CNC(=O)C2COc3ccccc3C2)cc1 (configuration not stated)	.	0.8	-2.0	.	-8.8	.
CCC(C(=O)Nc1ccc(C(=O)N2CCCC2)cc1)c1ccccc1 (configuration not stated)	-0.6%	-5.7	37.3*	0.2%	3.6	-1.9%
CC1CC(=O)Nc2ccccc2S1(=O)=O (configuration not stated)	2.5%	-1.1	2.4	.	-32.2*	.
Cc1ccc(C)c2nc3sc(C(=O)N4CCOCC4)c(N)c3cc12	6.9%	0.9	1.2	1.0%	3.8	3.7%
O=S(=O)(c1cccc(C(F)(F)F)c1)N1CCN(c2nc(-c3cccs3)nc3cc(Cl)ccc23)CC1	.	4.4	1.5	.	30.0	.
